Records with an inconclusive call do not appear. The source made the active and inactive calls. The call rests on the fitted dose curve; in most records, active means well fitted curve in the direction sought with a large enough effect; inconclusive means small, poorly fitted or top-dose-only effect, or another doubt; inactive means no such curve, though single readings can be large; an effect the other way counts as inactive or inconclusive.
Assays:
CRL-7250 = normal cell line; assay: Cytotoxic Profiling of Annotated Libraries Using Quantitative High-Throughput Screening (AID 1296008); conditions: Five cell lines viability, CellTiter-Glo ATP luminescence, 48-72 h; max response: active compounds read low; further: nearly all actives have a fitted effect of over 60% in size; on max response: on the % scale 0 is the no-effect control and ±100 the full control effect
How it was run: (§1)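 Cytotoxicity was measured as CellTiter-Glo ATP luminescence, read after 10 min at room temperature. Compound treatment of the cells lasted 48 or 72 hr at 37 degrees Celsius in a qHTS format.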

HEK293 = assay: as above; conditions: Five cell lines viability, CellTiter-Glo ATP luminescence, 48-72 h; max response: active compounds read low
How it was run: as §1

HaCat [1] = assay: as above; conditions: Five cell lines viability, CellTiter-Glo ATP luminescence, 48-72 h; max response: active compounds read low
How it was run: as §1

KB-3-1 = assay: as above; conditions: Five cell lines viability, CellTiter-Glo ATP luminescence, 48-72 h; max response: active compounds read low
How it was run: as §1

NIH3T3 [2] = assay: as above; conditions: Five cell lines viability, CellTiter-Glo ATP luminescence, 48-72 h; max response: active compounds read low
How it was run: as §1

HACAT [3] = assay: qHTS assay to identify novel small-molecules to repurpose for Merkel cell carcinoma treatment (AID 1296009); conditions: MCC and control cell lines, CellTiter-Glo viability, 72 h; at 44.8 µM (top of the series) unless noted; further: nearly all actives have a fitted effect of over 60% in size
How it was run: (§2)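 Cell viability, measured as CellTiter-Glo luminescence, was normalized between DMSO and no-cell wells. The cells had been exposed to 8- or 11-point compound dilutions for 72 hr at 37 degree celsius.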

NIH3T3 [4] = assay: as above; conditions: MCC and control cell lines, CellTiter-Glo viability, 72 h; at 44.8 µM (top of the series) unless noted
How it was run: as §2

C33A = assay: Primary qHTS to identify gynecologic anti-cancer compounds using libraries of approved drugs and bioactive compounds (AID 1345084); conditions: Gynecologic cancer cell panel viability, ATPlite luminescence, 48 h; series mostly up to 57.5 µM; further: on the % scale 0 is the no-effect control and ±100 the full control effect; nearly all actives have a fitted effect of over 55% in size
How it was run: (§3)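 Measured: luminescence after ATPlite addition (15 min, RT). Exposure: 48 h, 37 C, 5% CO2.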

CAOV3 = assay: as above; conditions: Gynecologic cancer cell panel viability, ATPlite luminescence, 48 h; series mostly up to 57.5 µM
How it was run: as §3

CASKI = assay: as above; conditions: Gynecologic cancer cell panel viability, ATPlite luminescence, 48 h; series mostly up to 57.5 µM
How it was run: as §3

Es-2 = assay: as above; conditions: Gynecologic cancer cell panel viability, ATPlite luminescence, 48 h; series mostly up to 57.5 µM
How it was run: as §3

HeLa = assay: as above; conditions: Gynecologic cancer cell panel viability, ATPlite luminescence, 48 h; series mostly up to 57.5 µM
How it was run: as §3

Hek293T = assay: as above; conditions: Gynecologic cancer cell panel viability, ATPlite luminescence, 48 h, control line for the selectivity index; series mostly up to 57.5 µM
How it was run: as §3

JEG-3 = assay: as above; conditions: Gynecologic cancer cell panel viability, ATPlite luminescence, 48 h; series mostly up to 57.5 µM
How it was run: as §3

OV90 = assay: as above; conditions: Gynecologic cancer cell panel viability, ATPlite luminescence, 48 h; series mostly up to 57.5 µM
How it was run: as §3

PA-1 = assay: as above; conditions: Gynecologic cancer cell panel viability, ATPlite luminescence, 48 h; series mostly up to 57.5 µM
How it was run: as §3

Nc1ccc(-n2nc(C(F)(F)F)cc2C(F)(F)F)cc1
inactive: max response (CRL-7250) 1.57% | max response (HEK293) -3.16% | outcome (HaCat [1]) | max response (KB-3-1) 7.09% | outcome (NIH3T3 [2]) | outcome (HACAT [3]) | outcome (NIH3T3 [4]) | Potency (C33A) | Potency (CAOV3) | outcome (CASKI) | Potency (Es-2) | Potency (HeLa) | Potency (Hek293T) | Potency (JEG-3) | Potency (OV90) | Potency (PA-1)

O=C(O)C[C@H]1CCC(=O)[C@@H]1C/C=C\CCO
inactive: outcome (CRL-7250) | max response (HEK293) 0.813% | outcome (HaCat [1]) | max response (KB-3-1) 0.282% | outcome (NIH3T3 [2]) | outcome (HACAT [3]) | outcome (NIH3T3 [4]) | Potency (C33A) | Potency (CAOV3) | outcome (CASKI) | Potency (Es-2) | Potency (HeLa) | Potency (Hek293T) | Potency (JEG-3) | Potency (OV90) | Potency (PA-1)

C/C=C/C=C/C(O)=C1/C(=O)[C@]2(C)C3/C(=C(O)/C=C/C=C/C)C(=O)C4(C)C1[C@]1(C)O[C@@]4(O)[C@@]3(C)O[C@@]12O
inactive: outcome (CRL-7250) | max response (HEK293) 2.27% | outcome (HaCat [1]) | max response (KB-3-1) 0.929% | outcome (NIH3T3 [2]) | outcome (HACAT [3]) inactive [at 17.4 µM] | outcome (NIH3T3 [4]) inactive [at 17.4 µM] | Potency (C33A) | Potency (CAOV3) | outcome (CASKI) | Potency (Es-2) | Potency (HeLa) | Potency (Hek293T) | Potency (JEG-3) | Potency (OV90) | Potency (PA-1)

C=C[C@H]1[C@H](O[C@@H]2O[C@H](CO)[C@@H](O)[C@H](OC(=O)/C=C/c3ccc(O)c(OC)c3)[C@H]2O)OC=C2C(=O)OCC[C@]21O
inactive: max response (CRL-7250) -3.95% | max response (HEK293) -3.81% | outcome (HaCat [1]) | max response (KB-3-1) 6.87% | outcome (NIH3T3 [2]) | outcome (HACAT [3]) inactive [at 17.4 µM] | outcome (NIH3T3 [4]) inactive [at 17.4 µM] | Potency (C33A) | Potency (CAOV3) | outcome (CASKI) | Potency (Es-2) | Potency (HeLa) | Potency (Hek293T) | Potency (JEG-3) | Potency (OV90) | Potency (PA-1)

C[C@@]12CC3(S(=O)(=O)O)OC(O1)[C@]1(COC(=O)c4ccccc4)[C@H]3C[C@]21O[C@@H]1O[C@H](CO)[C@@H](O)[C@H](O)[C@H]1O
inactive: max response (CRL-7250) 2.31% | max response (HEK293) 2.36% | outcome (HaCat [1]) | outcome (KB-3-1) | outcome (NIH3T3 [2]) | outcome (HACAT [3]) inactive [at 17.4 µM] | outcome (NIH3T3 [4]) inactive [at 17.4 µM] | Potency (C33A) | Potency (CAOV3) | outcome (CASKI) | Potency (Es-2) | Potency (HeLa) | Potency (Hek293T) | Potency (JEG-3) | Potency (OV90) | Potency (PA-1)

COc1cc2c(c(OC)c1O)C(c1ccc(O)cc1)C1C(=O)OC3C(COC(=O)C1=C2)OC(CO)(OC1OC(COC(=O)/C=C/c2ccc(OC4OC(C)C(O)C(O)C4O)cc2)C(O)C(O)C1O)C3O (stereo not given)
inactive: max response (CRL-7250) 2.78% | max response (HEK293) -18.4% | outcome (HaCat [1]) | max response (KB-3-1) -2.91% | outcome (NIH3T3 [2]) | outcome (HACAT [3]) inactive [at 9.27 µM] | outcome (NIH3T3 [4]) inactive [at 9.27 µM] | activity change, negative = cytotoxicity (C33A) 12% [at 11.6 µM] | activity change, negative = cytotoxicity (CAOV3) -2.13% [at 11.6 µM] | activity change, negative = cytotoxicity (CASKI) 3.12% [at 11.6 µM] | activity change, negative = cytotoxicity (Es-2) 0.658% [at 11.6 µM] | activity change, negative = cytotoxicity (HeLa) -0.142% [at 11.6 µM] | activity change, negative = cytotoxicity (Hek293T) 7.04% [at 11.6 µM] | activity change, negative = cytotoxicity (JEG-3) 8.95% [at 11.6 µM] | activity change, negative = cytotoxicity (OV90) 10.3% [at 11.6 µM] | activity change, negative = cytotoxicity (PA-1) -0.775% [at 11.6 µM]

CC(=O)OC/C(=C/C(=O)O)CC[C@@H]1C(C)=CC(=O)[C@@H]2C(C)(C)CCC[C@@]12C
inactive: outcome (CRL-7250) | max response (HEK293) -0.879% | outcome (HaCat [1]) | max response (KB-3-1) -6.11% | outcome (NIH3T3 [2]) | outcome (HACAT [3]) | outcome (NIH3T3 [4]) | Potency (C33A) | Potency (CAOV3) | outcome (CASKI) | Potency (Es-2) | Potency (HeLa) | Potency (Hek293T) | Potency (JEG-3) | Potency (OV90) | Potency (PA-1)

CC1=C(CC/C(C)=C/C(=O)O)[C@@]2(C)CCCC(C)(C)C2CC1=O (stereo not given in full)
inactive: max response (CRL-7250) -7.55% | max response (HEK293) -5.92% | outcome (HaCat [1]) | outcome (KB-3-1) | outcome (NIH3T3 [2]) | outcome (HACAT [3]) | outcome (NIH3T3 [4]) | Potency (C33A) | Potency (CAOV3) | outcome (CASKI) | Potency (Es-2) | Potency (HeLa) | Potency (Hek293T) | Potency (JEG-3) | Potency (OV90) | Potency (PA-1)

CC(=O)NC1C(OC2CCC3(C)C(CCC4(C)C3CC=C3C5CC(C)(C)CCC5(C(=O)O)C(O)CC34C)C2(C)C)OC(CO)C(O)C1O (stereo not given)
inactive: max response (CRL-7250) -37.4% | max response (HEK293) -25.2% | outcome (HaCat [1]) | max response (KB-3-1) 0.467% | outcome (NIH3T3 [2]) | outcome (HACAT [3]) inactive [at 17.4 µM] | outcome (NIH3T3 [4]) inactive [at 17.4 µM] | Potency (C33A) | Potency (CAOV3) | outcome (CASKI) | Potency (Es-2) | Potency (HeLa) | Potency (Hek293T) | Potency (JEG-3) | Potency (OV90) | Potency (PA-1)

Cc1occc(=O)c1O[C@@H]1O[C@H](COC(=O)CC(C)(O)CC(=O)O)[C@@H](O)[C@H](O)[C@H]1O (stereo not given in full)
inactive: outcome (CRL-7250) | max response (HEK293) -5.53% | outcome (HaCat [1]) | outcome (KB-3-1) | outcome (NIH3T3 [2]) | outcome (HACAT [3]) inactive [at 17.4 µM] | outcome (NIH3T3 [4]) inactive [at 17.4 µM] | Potency (C33A) | Potency (CAOV3) | outcome (CASKI) | Potency (Es-2) | Potency (HeLa) | Potency (Hek293T) | Potency (JEG-3) | Potency (OV90) | Potency (PA-1)

Reference: PubChem BioAssay (NCATS)
